Usually % Inhibition stands for the change of the read-out against control, counted positive when it falls.

Molecules are shown by their SMILES. Screen size: about 4,800 compounds; about 420 (8.8%) showed an effect of 50% or more. The sample as a whole holds a higher share of strong results than the screen did.

The test system of the assay is Plasmodium falciparum. In words: Confirmatory screen in NF54 nanoGlo assay, in single point, at 2uM, 72h. It is filed as functional, Erythrocyte. The following applies: timepoint 72 hour.
For the compound `Cc1cc[n+]2c(-c3ccccc3)cc(-c3ccccc3)nc2c1`, the “% Inhibition” value was 62%.
The result for `COc1cccc(CNCc2ccccc2)c1OCc1ccccc1Cl` reads -1%.
Then `COc1cccc(CNC(=O)c2sc(Nc3ccc(C)cc3C)nc2C)c1`, with -13%; and `O=C(C[C@@H]1C=CCC1)Nc1nc(-c2ccc(Cl)cc2)cs1`, with 2%; and `Cc1cc(C(=O)Nc2cc(C)nn2C)nc(N(C)C)n1`, with -1%.
Then `COc1ccc([C@@H]2C=C(c3ccc(Cl)cc3)N=C3NC(NC(=O)c4ccccc4OC)=NN32)cc1`, with 97%; and `COc1ccc(Oc2c(CN(CC3CC3)C(=O)c3ccccc3)c(-c3ccccc3)nn2C)cc1`, with 2%.
As to `CCn1nc(C(=O)N(C2CCCCC2)C2CC2)c2ccccc2c1=O`, the “% Inhibition” value worked out at -10%.
Then `NC(=O)C1CCN(C(=O)Nc2nc(C(F)(F)F)cs2)CC1`, with 5%.
Then `COc1ccc(-n2nc(C)c3c2NC(=O)C[C@@H]3c2ccc3c(c2)OCO3)cc1`, with -5%.
Then `CCOC(=O)C(Nc1cccc(NC(C(=O)OCC)C(=O)OCC)c1)C(=O)OCC`, with -16%; and `Cn1n[n+](CCCCC(Cl)(Cl)Cl)c2ccccc21`, with 53%.
Take `CCOC1CC2(CCN(Cc3cc(Cl)c(OC)cc3Cl)C2)C1` (stereo not given): the “% Inhibition” value was 1%.
Then `CC1(C)CN(C(=O)CN2CCOCC2=O)C2CCCC21` (stereo not given), with -16%; and `CN(C(=O)NC1CCCC1)c1nc2c(s1)CN(Cc1ccccc1)C2=O`, with -12%.
The result for `Cc1nc2c(-c3ccco3)nc(=O)n(CC(=O)Nc3cccc4ccccc34)c2s1` reads -8%; that for `Cc1ccc(S(=O)(=O)N2CCC(c3csc(N)n3)CC2)cc1`, -9%.
Then `Cn1ncc2c(NCCO)nc(N3CCCCCC3)nc21`, with 5%; and `CC(C)c1cc(CN(Cc2cc(C(C)C)c(O)c(C(C)C)c2)C2CCCCC2)cc(C(C)C)c1O`, with 96%.
On to `O=C1c2ccccc2C(c2ccc(NC(=O)c3cccc4ccccc34)cc2)(c2ccc(NC(=O)c3cccc4ccccc34)cc2)c2ccccc21`, for which the “% Inhibition” value came to 83%.
`COc1ccc(NC(=O)C2=NN(CC(=O)Nc3cccc(OC)c3)C(=O)CC2)cc1`: the “% Inhibition” value turned out to be -12%.
With `Cc1cc2nc(C)c(=O)n(Cc3ccc(C(=O)NCCN4CCCC[C@@H]4C)cc3)c2cc1C`, the “% Inhibition” value is on record as 17%.
On to `Cc1c(-c2ccc(F)cc2)[nH]c2ccc(CNc3nccc(N(C)C)n3)cc12`, for which the “% Inhibition” value was 29%.
As for `O=C(c1c(F)cccc1F)N1C[C@@H]2CCCN2c2ccc(C(F)(F)F)cc21`, the “% Inhibition” value is reported as -13%.
With `O=C(NCc1cccnc1)c1cnn2c3c(cnc12)CCCC3`, the “% Inhibition” value is given as -4%.
Then `Cc1ccc(NC(=O)Nc2cccc(-c3ccc(N4CCN(C)CC4)nn3)c2)cc1C`, with 10%.
As for `O=C(CCCc1ccccc1)Nc1cc(C2CC2)nn1-c1nc(-c2ccccc2)cc(=O)[nH]1`, the “% Inhibition” value was 48%.
In the case of `CC(C)(C)OC(=O)NCc1ccccc1O`, the “% Inhibition” value is 1%.
The result for `O=C(Nc1cc(NC(=O)c2ccc(F)cc2)cc(Oc2cccnc2)c1)c1ccc(F)cc1` reads -1%; that for `CC(C)(C)OC(=O)NS(=O)(=O)Nc1nccs1`, -13%; that for `CC12CN(S(=O)(=O)c3ccc4c(c3)OCCO4)C3(C(=O)OCc4ccccc4)CC1CCC23C` (stereo not given), 59%.
Regarding `O=C(Cc1cccs1)Nc1ncc(Cc2ccccc2)s1`, the “% Inhibition” value was 4%.
Then `COc1ccc(CCNC(=O)CCCC(=O)NCc2ccccc2)cc1OC`, with -14%; and `CN1CCC2C(CCN2C(=O)Nc2ccc(Cl)c(C(F)(F)F)c2)C1` (stereo not given), with 2%; and `Cc1c(C(=O)N2CCCCC2)cccc1N1CCNC1=O`, with -15%.
The result for `CCn1cc(CN2C(=O)C3CCCCC3C2=O)c(C)n1` (stereo not given) reads -3%.
The result for `Fc1cnc(OC2Cc3ccccc3C2)nc1` reads 57%; that for `Cc1c(-c2nn3c(Cc4ccc(Cl)cc4)nnc3s2)cnn1-c1ccccc1`, -16%.
Regarding `O=C(Cn1c(Cc2ccc(Cl)cc2)nc2ccccc21)Nc1ccccc1`, the “% Inhibition” value worked out at 14%.
The result for `O=C(c1cc(-c2ccncc2)on1)N1CCOC2(CCCCCC2)C1` reads -6%; that for `CN(C)c1noc(CN2CCc3ccc(F)cc3C2)n1`, 25%.
For the compound `COc1ccc(S(=O)(=O)Nc2c(C)nc3ncnn3c2O)cc1`, the “% Inhibition” value is given as -18%.
The result for `COc1cc(C)c2[nH]c3c(c(=O)c2c1)CN(CC(=O)Nc1ccc(F)c(C)c1)CC3` reads 14%; that for `O=C(Cc1ccc(N(Cc2cccc(F)c2)C(=O)C2CCCC2)cc1)NCCN1CCCCC1`, 54%.
Then `CCCn1c(C)ccc(-c2noc(CCCC(=O)N3CCOCC3)n2)c1=O`, with -3%; and `Cc1nccn1-c1cc(CNC(=O)[C@H]2CCCN(S(=O)(=O)c3cccs3)C2)ccn1`, with 2%.
As to `O=C(C[C@H]1CCN(C(=O)c2cc(F)ccc2F)C1)NC1CC1`, the “% Inhibition” value is listed as -2%.
Then `Cn1ccnc1[C@@H](NC(=O)c1ccnn1C(F)F)C(C)(C)CO`, with -2%.
For `COc1ccccc1N(Cc1ccccc1)C1=NC(=[N+](Cc2ccccc2)c2ccccc2OC)c2ccccc21`, the “% Inhibition” value came out at 74%.
Then `Cc1nc(-c2ccc(C(F)(F)F)cc2)nc(N2CCN(C(=O)c3cc(C(F)(F)F)cc(C(F)(F)F)c3)CC2)c1C(C)C`, with -2%.
Then `Cn1c(-c2ccc(Cl)c(Cl)c2)c[n+](CC(=O)c2ccc(-c3ccccc3)cc2)c1N`, with 6%; and `Nc1c(-c2nc3ccccc3[nH]2)c2nc3ccccc3nc2n1Cc1ccccc1F`, with 64%.
As to `CC(=O)c1cc(-c2cc(O)cc(CC[C@H]3CCCCN3)c2)ccc1O`, the “% Inhibition” value was found to be 78%.
For `Clc1cccc(N2CCN(Cc3nc(-c4ccco4)no3)CC2)c1`, the “% Inhibition” value stood at -6%.
Then `CCn1cc(-c2cc(C(F)(F)F)nc(N3CCCC3)n2)cn1`, with 4%; and `CCCC[C@H](Oc1ccc(C(C)(C)CC)cc1C(C)(C)CC)C(=O)Nc1ccc(NC(=O)C(F)(F)C(F)(F)C(F)(F)F)c(O)c1`, with 30%; and `N#Cc1nc(COc2cccc(Cl)c2)oc1NC[C@H]1CCCO1`, with -1%.
As for `Cc1nn(C)c(C)c1S(=O)(=O)N1CCCN(c2ccc(F)c(F)c2)CC1`, the “% Inhibition” value came out at 3%.
Then `O=C(CN1CCC[C@H]1C1CCCC1)NCC1CCCCC1`, with 27%; and `Cn1cccc1C(=O)NC1CCN(c2ccc(Cl)c(C#N)n2)CC1`, with -5%.
The result for `CCN1c2cc(C(=O)NCc3ccncc3)ccc2C(=O)N2CCCC[C@H]21` reads -2%; that for `COc1ccc(-n2nnnc2[C@@H](NCCc2c[nH]c3ccccc23)C(C)C)cc1`, -1%.
Then `Oc1cccc(CN[C@H]2CCCc3occc32)c1Cl`, with 71%; and `CC1(C)CCC[C@@H]1NS(=O)(=O)c1ccc(C(=O)N2CCOCC2)cc1`, with 4%.
As for `CN1c2cc(C(=O)N3CCc4ccccc4C3)ccc2C(=O)N2CCCC[C@H]21`, the “% Inhibition” value is -6%.
